Marburg entry inh – inhibitors of Marburg virus binding or cell entry. hit rate 1.8% among 300,000. Marburg virus pseudotyped entry inhibition, cell reporter. Potency, µM (doses to about 37.8 µM), hits mostly inhibitors; calls by dose curve; tested in HEK293 cells
FMDV antiviral – blocks foot and mouth disease virus; FMDV antiviral cell-based qHTS; Potency, µM (titrated, usually from 57.9 µM), usual class: inhibitors; hit rate 1.2% among 410,000; AID 1159524; calls by dose curve; tested in HEK293T cells; also: read-out not given here; nearly all actives have a fitted effect of over 45% in size
HCMV inh – human cytomegalovirus inhibition; HFF cells, HCMV-luciferase reporter, 72 h; active compounds read low; activity change, negative = inhibition, % at 57.5 µM; hit rate 4.5% among 410,000; AID 1259415; in the data active = activity change below about -60%; inconclusive = no clear call, values can overlap the other calls; inactive = above about -39%
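Cell-based, HFFs, 1000 cells/well, 16 h 37C; cpds in DMSO + HCMV-luc, MOI 1 PFU/cell; 72 h 37C; OneGlo luminescence after 5 min RT; norm. to buffer vs Salinomycin 10uM.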
HCV inhibitor – inhibitors of hepatitis C virus infection; Potency, µM (titrated, usually from 41.8 µM), most hits filed as inhibitors; hit rate 3.4% among 340,000; Huh7.5.1 HCVcc-Cre infection, luciferase reporter, 44 h; AID 651820; active = well fitted inhibition curve with a large enough effect; inconclusive = small, poorly fitted or top-dose-only effect, or another doubt; inactive = no such curve, though single readings can be large or run the other way
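1,000 cells/well; 4 h culture; + compound; + HCVcc-Cre (~0.5 moi); 44 h; luciferase substrate, RT 15 min; read 15 sec.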
Lassa entry inh – inhibitors of Lassa virus binding or cell entry | Lassa virus pseudotype entry inhibition, cell reporter | Potency, µM (top dose mostly 37.9 µM), actives largely listed as inhibitors | hit rate 1.2% among 300,000 | AID 540256; calls by dose curve; tested in HEK293 cells; also: nearly all actives have a fitted effect of over 50% in size
Numbers stand for hits; . = inactive; ? = inconclusive; / = no result given; ! = not active in a repeat; [ ] = remark or other dose. Only some compounds are listed: those with a hit (about 7.9% of all), similar ones and a draw of the others.

SMILES	Marburg entry inh	FMDV antiviral	HCMV inh	HCV inhibitor	Lassa entry inh
O=C(Nc1ccc(CN2CCOCC2)cc1)c1ccc(-c2cccc([N+](=O)[O-])c2)o1	/	?	?	32µM	/
COc1cccc(-n2cc(C(=O)Nc3ccccc3C(N)=O)c3ccccc3c2=O)c1	/	.	-80	/	.
COc1cccc([C@@H]2C(C#N)=C(N)Oc3cc(C)[nH]c(=O)c32)c1OC	.	/	/	/	/
Cc1ccc(C=C2C(Cl)=C(Cl)C(Cl)=C2Cl)cc1	.	18µM	/	.	.
CC[C@@H](C)CCCCC(=O)N[C@H](CCN)C(=O)N[C@@H](C(=O)N[C@H](CCN)C(=O)N[C@@H]1CCNC(=O)C([C@@H](C)O)NC(=O)[C@@H](CCN)NC(=O)[C@@H](CCN)NC(=O)[C@@H](CC(C)C)NC(=O)[C@@H](Cc2ccccc2)NC(=O)[C@@H](CCN)NC1=O)[C@@H](C)O (stereo partly drawn)	/	.	/	/	/
COc1cc2c(c(OC)c1OC)C1(c3ccccc3)CCCCCC1[C@@H]2NC(=O)C(F)(F)F (stereo partly drawn)	.	/	/	/	?
CC(=O)OC1C[C@]2(C)[C@@H](CC(O)C3[C@]4(C)CCC(O)C(C)[C@@H]4CC[C@]32C)/C1=C(/CCC=C(C)C)C(=O)O (stereo partly drawn)	/	.	/	/	/
COc1ccc(C(C)=O)cc1CSc1nnc(Nc2ccc(C)cc2)s1	?	.	-61	?	?
CC(C)NC1=C(Cl)C(=O)c2ccccc2C1=O	.	.	?	?	.
COc1cc2nc(N3CCN(C(=O)C4COc5ccccc5O4)CC3)nc(N)c2cc1OC (stereo not drawn)	11.6µM	.	.	?	?
COc1ccc(-n2c(CNC(=O)c3ccccc3C(F)(F)F)nnc2SC)cc1	/	.	/	/	/
COCCCNC1=C(Cl)C(=O)c2ccccc2C1=O	.	.	.	.	.
CCC(Sc1nc2nccnc2c(=O)n1Cc1ccc(OC)cc1)C(=O)NC1CCCCC1 (stereo not drawn)	/	7.1µM	.	/	.
CC(C)COC(=O)c1ccc2[nH]c(O)c(C=Nc3ccc(S(N)(=O)=O)cc3)c2c1	/	/	/	/	0.996µM
Cc1ccc(CS(=O)(=O)c2nc3c(c(N(C)C)n2)CCCC3)cc1	?	.	-93	.	?
CCOc1cc(N2CCOCC2)c(OCC)cc1NC(=O)c1ccc(OC)cc1	?	.	?	4.5µM	.
COCCNC(=S)N/N=C1\CC(C)CC(C)(C)C1 (stereo not drawn)	.	.	-76	.	.
COc1ccc(/C=C/C(=O)Nc2ccc3nc4c(c(Nc5ccccc5OC)c3c2)CCCC4)cc1	?	.	-102	/	.
COC(=O)Cc1ccc(OC2(C)CCN(Cc3ccccc3OC(F)F)C2)cc1 (stereo not drawn)	/	.	.	/	/
CC(C)(C)c1ccc(/C=C2\Oc3cc(OC(=O)N4CCOCC4)ccc3C2=O)cc1	?	?	.	?	8.91µM
CCN(C(=O)c1cn(-c2cccc(OC)c2)c(=O)c2ccccc12)c1ccccc1C	/	.	-70	/	.
COc1cc(C2C3=C(COC3=O)OC(C)(C)Oc3cc4c(cc32)OCO4)cc(OC)c1OC (stereo not drawn)	?	.	-80	?	?
c1ccc(N2CCN(c3ncnc4scc(-c5cccs5)c34)CC2)cc1	.	.	.	11.2µM	.
CCCCCCCCCCCCCCC[C@H](O)[C@@H](N)CO	/	.[6.7 µM]	/	/	/
O=C1C=C(NCc2ccccc2)c2ccccc2C1=O	?	.	-83.9	?	?
SMILES	Marburg entry inh	FMDV antiviral	HCMV inh	HCV inhibitor	Lassa entry inh
O=c1c(O)c(-c2ccccc2)oc2cc(O)cc(O)c12	/	.	.	.	/
O=C(Nc1ccc(F)cc1)c1nc(S(=O)(=O)Cc2ccccc2)ncc1Cl	/	?	-112	8.9µM	/
COC(=O)C[C@H]1CC[C@@H](NC(=O)Nc2c(C)noc2C)[C@@H](CO)O1	/	.	-65.1	/	/
O=C(C=Cc1cccs1)c1ccc(Cl)s1	?	.	.	.	.
Cc1ccc(NC(=O)Nc2cccnc2)cc1Cl	.	.	?	?	.
Cc1nc(NS(=O)(=O)c2ccccc2)sc1C(=O)NNS(=O)(=O)c1ccccc1	.	.	.	.	.
O=C(O)Cc1sc(Nc2cccc3ccccc23)nc1-c1ccc(Cl)cc1	.	.	.	.	?
O=C(Nc1ccccc1)c1ccc(F)c(S(=O)(=O)N2CCOCC2)c1	.	.	.	.	.
CCCCc1ccc(-c2nc(-c3ccncc3)no2)cc1	.	.	.	.	.
CCc1cccc2sc(N3CCN(C(=O)c4ccc([N+](=O)[O-])o4)CC3)nc12	5µM	?	/	?	?
COCC(=O)OC1CCn2c1nc1c2C(=O)C(C)=C(NC(C)=O)C1=O (stereo not drawn)	?	10µM	-79	14µM	3.2µM
O=S(=O)(c1ccc(NC(=S)NN=Cc2ccccc2O)cc1)N1CCCCC1	?	.	-61.2	?	6.31µM
CCN(CC)S(=O)(=O)c1ccc(NC(=O)c2ccc(Sc3nncn3C)c([N+](=O)[O-])c2)cc1	.	.	-81	.	?
N#Cc1ccccc1Cn1cc(C(=O)c2cccs2)c2ccccc21	.	.	-81	.	.
CN(C(=O)c1cccc(NC(=O)Cc2ccc(NC(=O)C3CCN(C(=O)CCc4ccccc4)CC3)cc2)c1)C1CC1	/	.	.	?	/
COc1cccc(CN2CCN(C3CCN(c4cccc(C)c4C)CC3)CC2CCO)c1 (stereo not drawn)	/	?	.	11.2µM	/
O=C(Nc1cccc(C(F)(F)F)c1)NC1CCCCC1	.	.	.	.	4µM
Cc1cc(C)cc(N2C(=O)NC(=O)/C(=C/c3cccn3-c3ccc(Cl)cc3)C2=O)c1	?	14µM	.	.	?
COc1ccc(CC(=O)Nc2cccc(/C(C)=N/NC(=O)c3cccc([N+](=O)[O-])c3)c2)cc1	?	.	.	?	11.2µM
C=CCn1cc(C(=O)NCCCOCC)c(=O)c2cc(S(=O)(=O)N(CC)CC)ccc21	.	.	.	.	6.51µM
CCC(O)C1CCN(C(=O)c2cc(COc3ccc4ncccc4c3)on2)CC1 (stereo not drawn)	?	?	/	1.8µM	?
COCCCN(C(=O)c1ccccc1F)c1nc(-c2ccc(OC)cc2)cs1	/	.	.	10µM	/
Cc1ccc2nc(-c3ccccc3C)c(CN(CC3CCCO3)C(=O)c3cccs3)cc2c1 (stereo not drawn)	/	.	/	/	/
O=C(NC1CCCC1)c1cccc(NC(=O)c2ccco2)c1	.	.	-107	.	.
O=C(Nc1ccc(-c2csc(Nc3ccccc3)n2)cc1)c1cccc(C(F)(F)F)c1	/	?	-81.2	?	/
SMILES	Marburg entry inh	FMDV antiviral	HCMV inh	HCV inhibitor	Lassa entry inh
COc1cc(OC)c(NC(=O)C2CCN(S(=O)(=O)c3ccc4c(c3)CC(C)N4C(C)=O)CC2)cc1Cl (stereo not drawn)	/	?	.	?	/
CCCc1nc(SCC(=O)c2ccc(OC)cc2)c2c(=O)n(C)c(=O)n(C)c2n1	.	/	/	.	/
COc1ccc(-n2cc(C(=O)N(C)c3cc(C)ccc3OC)c3ccccc3c2=O)cc1	/	.	-85	/	.
COCCc1nc2ccc(C(=O)N(C)Cc3cccc(-n4nc(C)cc4C)c3)cc2o1	.	.	.	/	.
CCc1ccccc1NC(=O)CNC(=O)CNC(=O)Cc1ccccc1	.	.	.	.	.
CC(=O)N1c2ccc(S(=O)(=O)N3CCCC3)cc2CC1C(=O)Nc1cc(C)cc(C)c1 (stereo not drawn)	/	.	.	?	/
COc1ccc(C)cc1NS(=O)(=O)c1ccc(-c2cnc(C3CC3)o2)cc1	/	?	-102.8	?	?

Source: PubChem
